# Compounds without any hit were thinned out: in the full panel of roughly 83,000, 20% have a hit.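 Interpretation: 100, growth as untreated; towards 0, rising growth inhibition; 0, no net growth; 0 to -100, cell death. Compounds scoring below 10 were considered active.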 Active and inactive are the calls of the source.
# Tested on: TK-10 renal
# Assay: NCI-60 one-dose screen, 48 h (100 = growth as untreated, 0 = no growth, -100 = all killed)
# Conditions: 10 µM unless noted
row,SMILES,growth
1,Nc1ccc(F)c(Cl)c1F,108% (inactive)
2,COc1ccc(Br)c2c1C(=O)CC2,147% (inactive)
3,Oc1cccnc1CN1CCCC1,111% (inactive)
4,CC(C)(CC(=O)O)CC(=O)O,96.5% (inactive)
5,CN=S(=O)(OCCCCCOS(=O)(=NC)c1ccc(C)cc1)c1ccc(C)cc1 (stereo not drawn),118% (inactive)
6,NC(CO)(CO)c1ccccc1,96.9% (inactive)
7,CC1CC2C3CCC4=CC(=O)CCC4(C)C3CCC2(C)C1(O)C(=O)CO (stereo not drawn),117% (inactive)
8,CC(c1ccccc1)N1C(=O)CSC1=S (stereo not drawn),42.3% (inactive)
9,CN1CCN(C(=S)S)CC1,111% (inactive)
10,Nc1ncnc(Nc2ccccc2)n1,110% (inactive)
11,O=c1cc(C(F)(F)F)[nH]c(=S)[nH]1,97.7% (inactive)
12,CCOC(=O)c1c(C)[nH]c(C)c1C=O,95.9% (inactive)
13,CCOP(=O)(NC(c1ccccc1)c1ccccc1)OCC,112% (inactive)
14,CC(C)(C)[Si](C)(C)OCC1OC(n2cnc3c(N)ncnc32)CC1OS(C)(=O)=O (stereo not drawn),99.7% (inactive)
15,Nc1nc(Cl)cc(Cl)n1,93.6% (inactive)
16,C=C(C)COc1ccc(C(C)(C)C)cc1,97.1% (inactive)
17,Nc1ccc2c(c1)Cc1cc(N)c(N)cc1-2,119% (inactive)
18,Clc1ccc(C(SCc2ccccc2)SCc2ccccc2)cc1,104% (inactive)
19,O=[N+]([O-])c1ccc(-c2nc(N(CCO)CCO)c3ccccc3n2)o1,-14.1% (active)

row,SMILES,growth
1,CCNC(=O)OCCc1c2ccccc2nc2ccccc12,132% (inactive)
2,C=C(OC(C)=O)c1ccccc1,100% (inactive)
3,O=C(OCc1ccccc1)n1nnc2ccccc21,107% (inactive)
4,Cc1ccc2nc(N)nnc2c1,108% (inactive)
5,CC(=O)NC(CCC(=O)c1ccccc1)C(=O)O (stereo not drawn),93.8% (inactive)
6,CCOC(=O)/C(C#N)=C\c1c[nH]c2ccccc12,221% (inactive)
7,CCN(C(=O)Nc1ccccc1Cl)c1ccccc1,121% (inactive)
8,Nc1cc2ccccc2c(O)c1O,114% (inactive)
9,NC(CSSCC(N)C(=O)O)C(=O)O (stereo not drawn),20.4% (inactive)
10,COc1cc(C(=O)N2CCN(c3ccccc3)CC2)c2ccccc2n1,57.1% (inactive)
11,Cc1ccc(C)c(CCO)c1,99.6% (inactive)
12,S=c1nc2[nH]c3ccccc3c2n[nH]1,122% (inactive)
13,NCCCN1CCCC1=O,100% (inactive)
14,Cc1c(Cl)cccc1N=C=S,106% (inactive)
15,O=[n+]1ccn([O-])c2ccccc21,98.3% (inactive)
16,Nc1ncnc2c1ncn2C1OC(CO)C2OC21 (stereo not drawn),99% (inactive)
17,CCOc1ccc2c(c1)c(C)cc(C)[n+]2CC,97% (inactive)
18,Cc1ccc(S(N)(=O)=O)cc1Cl,107% (inactive)
19,O=C1C=Cc2ccccc2/C1=C/c1[nH]c(=O)[nH]c1O,65.2% (inactive)
